From PubChem BioAssay AID1626 (SRMLSC, 2009)
Screen size: about 220,000 compounds; about 2,000 (0.91%) were called active. Not shown: some 2% with an inconclusive outcome. Not all results are given here. Entries with a potency or affinity are not part of this list. Values without a mark were called inactive. No stated cut-off is given here; in the data, inconclusive means inhibition above about 80% without an active follow-up result; inactive means below that; test concentration not stated here.

Assay: M. tuberculosis H37Rv growth inhibitors, H37Rv strain (AID 1626);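 further: bacteria incubated seven days before Alamar blue readout; 0% = bacteria only wells and 100% = bacteria with antibiotic wells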
Settings: hits give high values, concentration not given here

Row | SMILES | inhibition
1 | Cc1ccccc1N(CC(=O)NCCSCc1ccco1)S(C)(=O)=O | -3.95%
2 | O=C(COC(=O)c1ccc(O)cc1)Nc1ccc(N2CCCCC2)cc1 | 3.59%
3 | CC12CCC(C(=O)Nc3ccc4c(c3)OCCO4)(OC1=O)C2(C)C (stereo not given) | -12.4%
4 | N#Cc1c(N)c(C(=O)c2ccc(Cl)cc2)n2c1CCC2 | -2.62%
5 | CCCCOC(=O)c1nnc(-c2ccc(Cl)cc2)o1 | -12.6%
6 | CC(C)C(=O)Nc1nnc(-c2ccccc2)o1 | 10.9%
7 | CC(C)(C)C(=O)Nc1nnc(-c2ccncc2)o1 | -0.06%
8 | O=C(Nc1nnc(-c2ccncc2)o1)c1ccccc1 | 68%
9 | O=C(Nc1nnc(-c2ccccc2)o1)c1cccc(N2C(=O)CCC2=O)c1 | 7.39%
10 | CC(NC(=O)c1ccc(Br)s1)c1ccncc1 (stereo not given) | 0.09%
11 | O=C(Nc1cccnc1)c1ccc(Br)s1 | -8.07%
12 | CCCCNC(=O)Nc1nnc(-c2ccccc2)o1 | 64.8%
13 | COCCNC(=O)CCC(=O)NNc1nc2ccccc2c2nc(C)nn12 | -0.78%
14 | CN(C)S(=O)(=O)c1cccc(C(=O)Nc2ccccc2[N+](=O)[O-])c1 | -64.1%
15 | CC(=O)c1cccc(NC(=O)c2ccc(N(Cc3ccc(C)cc3)S(C)(=O)=O)cc2)c1 | 1.69%
16 | Cc1ccc(/C=N/n2c(C)cc(C)c(C#N)c2=O)cc1 | -12.6%
17 | O=C(NC1(C(F)(F)F)NC(=O)N(c2ccccc2F)C1=O)c1ccncc1 (stereo not given) | -15.1%
18 | Cc1nnc(N)s1 | -5.97%
19 | O=C(Nc1nnc(-c2ccc(Cl)cc2)o1)c1ccc(N2C(=O)CCC2=O)cc1 | 8.01%
20 | CN(C)c1ccc(C(=O)NNC(=O)c2ccc(Cl)cc2)cc1 | -8.45%
21 | O=C(CNc1cccc(C(F)(F)F)c1)N/N=C/c1cn(-c2ccccc2)nc1-c1ccccc1 | 8.35%
22 | NC(=O)CSc1nc(N)c2c3c(sc2n1)CCCCC3 | -1.55%

Row | SMILES | inhibition
23 | Cc1ccccc1NC(=O)CSc1nc(N)c2c3c(sc2n1)CSC(C)(C)C3 | 53.7%
24 | CC(C)(C)C1CCc2c(sc3nc(SCC(=O)O)nc(N)c23)C1 (stereo not given) | -0.64%
25 | CC1CCc2c(sc3nc(SCC(=O)NCc4ccco4)nc(N)c23)C1 (stereo not given) | 7.95%
26 | CCOC(=O)CSc1nc(N)c2c3c(sc2n1)CCCC3 | 70.6%
27 | CNC(=O)CSc1nc(N)c2c3c(sc2n1)CCC3 | 9.76%
28 | CCOc1ccccc1C1C(C#N)=C(N)Oc2cc(N)ccc21 (stereo not given) | 8.36%
29 | C=CCN1C(=O)C(C(C)CC)NC1=S (stereo not given) | -2.92%
30 | Cc1ccc(N=C2NC(=O)C(CC(=O)NCc3ccccc3)S2)cc1C (stereo not given) | -1.52%
31 | O=C(CCc1c[nH]c2ccccc12)Nc1ccc(S(=O)(=O)Nc2ncccn2)cc1 | -2.28%
32 | CC1CC1C(=O)OCC(=O)Nc1cccc([N+](=O)[O-])c1 (stereo not given) | -1.97%
33 | Cc1ccc(Sc2ccc(CN3CCCC3)cc2[N+](=O)[O-])cc1 | 9.11%
34 | CN1CCN(Cc2ccc(Sc3ccc(Cl)cc3)c([N+](=O)[O-])c2)CC1 | 18.9%
35 | O=C(CN1CCOCC1)NNC(=S)Nc1ccc(Cl)cc1 | 4.8%
36 | Cc1ccc(SCC(=O)NC2CCS(=O)(=O)C2)cc1 (stereo not given) | 4.3%
37 | Cc1nc(Nc2ccc3c(c2)OCO3)c2oc3ccccc3c2n1 | -15.2%
38 | CCc1nc(Nc2ccc3c(c2)OCCO3)c2oc3ccccc3c2n1 | 1.04%
39 | CCc1nc(N2CCN(Cc3ccc4c(c3)OCO4)CC2)c2oc3ccccc3c2n1 | 5.87%
40 | c1ccc2c(c1)oc1c(NCc3ccc4c(c3)OCO4)ncnc12 | 57.7%
41 | CC1Cc2ccccc2N1C(=O)c1cnc2ccccn2c1=O (stereo not given) | -5.12%
42 | COc1ccc2cc(C(=O)N3CCCCCC3)sc(=O)c2c1OC | -2.1%
43 | CCCCCC(=O)N1CC2(CC(c3cccc(NC(=O)CC(c4ccccc4)c4ccccc4)c3)=NO2)C[C@@H]1C(N)=O (stereo not given in full) | 11.1%
44 | Cc1nc(CNS(=O)(=O)c2cccs2)cs1 | 5.2%

Row | SMILES | inhibition
45 | Nc1ccc(/C=C/c2ccc3ncccc3c2)cc1 | 17.8%
46 | c1ccc2c(c1)ccc1ncccc12 | -7.23%
47 | COc1cccc(-c2ccc(C#N)c(=O)[nH]2)c1 | -3.44%
48 | O=C(Nc1cccc(O)c1)c1cccc(S(=O)(=O)N2CCCC2)c1 | -5.4%
49 | O=C(Nc1ccccc1O)c1ccccc1O | 0.57%
50 | CC(=O)Nc1ccccc1O | -3.72%
51 | C/C(=C\C(=O)c1ccccc1)Nc1ccc(O)cc1 | -1.7%
52 | C/C(=C\C(=O)c1cccnc1)Nc1ccc(O)cc1 | -6.05%
53 | COc1ccc(NC(=S)NC(C)c2ccncc2)cc1OC (stereo not given) | 0.92%
54 | O=C(O/N=C(\c1ccccc1)c1ccccn1)c1cccc2ccccc12 | 4.72%
55 | CCN(CC(=O)NCc1cccs1)c1ccc(S(=O)(=O)N2CCN(C)CC2)cn1 | -7.08%
56 | COc1ccc(-c2csc(/C(C#N)=C\c3ccc(O)c([N+](=O)[O-])c3)n2)cc1OC | 73.4%
57 | COc1ccc(-c2csc(/C(C#N)=C\c3ccc(OC)c([N+](=O)[O-])c3)n2)cc1 | 5.82%
58 | COc1ccc(S(=O)(=O)N2CCCCC2)cc1NC(=O)c1cc(C)on1 | -0.76%
59 | CNC(=S)Nn1cnc2ccccc21 | 0.16%
60 | COc1ccc(-n2ccnc2)cc1 | 1.8%
61 | c1ccc(-c2ccc(-n3ccnc3)cc2)cc1 | 1.87%
62 | COc1ccc(OC)c(N2C(=O)CC(Cc3ccc(Cl)cc3)C2=O)c1 (stereo not given) | -4.41%
63 | Cc1nc2ccccc2c(=O)n1/N=C/C=C/c1ccccc1 | -2.49%
64 | COc1ccc2c(c1)C1(Nc3ccccc3C(=O)N1c1ccccc1)C(=O)N2 (stereo not given) | -1.38%
65 | COc1cc2c(cc1OC)C1(NCC2)C(=O)Nc2ccccc21 (stereo not given) | 0.79%
